We go through 54 compounds from PubChem BioAssay AID485313 (National Center for Advancing Translational Sciences (NCATS), 2010).

Hit rate of the full screen: of about 320,000 compounds, about 7,600 (2.4%) were called active. Roughly 3% stayed inconclusive and do not appear here. Calls come from the whole dose curve; as a rule, active = well fitted activation curve with a large enough effect; inconclusive = small, poorly fitted or top-dose-only effect; inactive = no such curve, though single readings can be large or run the other way. The full list was thinned out, with actives kept by preference.
Potency is the fitted concentration of half-maximal effect.

A short description of the assay: qHTS Assay for NPC1 Promoter Activators. For activation: % of control where 0% means no effect. Note: nearly all actives have a fitted effect of over 60% in size. The settings on record: Huh7 NPC1 promoter luciferase reporter, 24 h; series mostly up to 9.22 µM; activation: at the top concentration. The procedure, abridged:
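Luminescence read-out of NPC1 promoter-driven luciferase in stably transfected Huh7 cells; compounds delivered in DMSO and left 24 h at 37C, 5% CO2, qHTS titration format.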
Background: Quantitative high-throughput screening tests each substance at several concentrations.
For `CCCc1ccc(OCCNC(=O)c2ccccc2Br)cc1`, the “activation” value is 11% (inactive).

Consider `Cn1c(N)c(C(=O)COC(=O)/C=C/c2cccc(C(F)(F)F)c2)c(=O)n(C)c1=O`, for which the “activation” value is 0.0298% (inactive).

In the case of `O=C(NCCC1=CCCCC1)C1CCN(Cc2cnn(-c3ccccc3)c2-n2cccc2)CC1`, the “activation” value was 0.318% (inactive).

For the compound `Cc1ccc(C(=O)OCc2nc(N)nc(Nc3ccccc3C)n2)cc1`, the “activation” value was 0.195% (inactive).

On to `CC(=O)Nc1ccc(S(=O)(=O)N2CCn3cccc3C2C)cc1` (stereo not drawn), for which the “activation” value is 13.9% (inactive).

Take `O=C(COC(=O)c1ccccc1)c1ccc2c(c1)OCCO2`: the Potency was 316 nM (active).

Consider `O=C(Nn1cnc2ccccc2c1=O)c1ccccc1`, for which the “activation” value was 1.3% (inactive).

Turning to `O=C(c1ccc(F)cc1)n1c(=S)nc2ccccn21`, the Potency was 355 nM (active).

`COc1ccc(COCC(O)CN2CCC(C(N)=O)CC2)cc1` (stereo not drawn): the “activation” value is 0.393% (inactive).

In the case of `Cc1nnc(NC(=O)/C=C/c2ccco2)s1`, the Potency was 2510 nM (active).

Turning to `COc1ccccc1N1CCN(C(=O)C2Cc3ccccc3CN2C(=O)c2ccco2)CC1` (stereo not drawn), the “activation” value is -3.03% (inactive).

For `Cc1ccc(NC(=O)C(C)Sc2nnc(C3CC3)n2C2CC2)cc1S(=O)(=O)N1CCOCC1` (stereo not drawn), the “activation” value is 0.24% (inactive).

On to `O=C(CN1CCN(S(=O)(=O)c2ccc(Cl)s2)CC1)N1CCCCC1`, for which the “activation” value is -0.339% (inactive).

On to `Cc1cnc(CN(C)C(=O)C2CCC(=O)N(CCc3cccc(F)c3)C2)[nH]1` (stereo not drawn), for which the “activation” value is -4.93% (inactive).

As to `O=C(NCC(=O)N1CCCCCCC1)c1ccccc1Cl`, the “activation” value is 0.782% (inactive).

`CCN(c1ccccc1)S(=O)(=O)c1cccc(C(=O)NCc2ccccc2CN2CCOCC2)c1`: the “activation” value is -1.7% (inactive).

On to `O=C(O)C1CCN(C(=O)OCc2ccccc2)CC1`, for which the Potency was 2000 nM (active).

Consider `COc1ccccc1CNC(=O)COC(=O)c1sc(C)nc1C`, for which the “activation” value is -2.69% (inactive).

As to `COc1ccc(C(=O)NC2=NCCS2)c(OC)c1`, the Potency was 891 nM (active).

In the case of `Cc1ccccc1-c1n[nH]c(=S)n1C`, the “activation” value was 0.769% (inactive).

For `CCC(C)NC(=O)c1ccc(NC(=O)CC2SC(N3CCCCC3)=NC2=O)cc1` (stereo not drawn), the Potency result was “inactive”.

With `O=C(CSc1nc2ccc([N+](=O)[O-])cc2[nH]1)c1ccc(Cl)cc1`, the “activation” value was 4.6% (inactive).

As to `Cc1ccc(NC(=O)CCNC(=O)c2ccc([N+](=O)[O-])cc2)cc1S(=O)(=O)N1CCOCC1`, the “activation” value is -0.724% (inactive).

Turning to `CCCCSc1nnc(-c2ccc(NC(=O)CC)cc2)n1C`, the “activation” value is -1.14% (inactive).

For the compound `CC(C)Oc1ccc(S(=O)(=O)N2CCOCC2)cc1NC(=O)C1CCCC1`, the “activation” value was 1.15% (inactive).

As for `CC(=O)c1ccc(N2Cc3ccccc3C2)cc1`, the Potency is 2510 nM (active).

With `COc1ccc(NC(=O)CSc2nnc(C3CC3)n2C)cc1S(=O)(=O)N1CCCCC1`, the “activation” value is 5.26% (inactive).

For `O=C(CN(c1cc(C(F)(F)F)ccc1Cl)S(=O)(=O)c1ccccc1)NCc1cccnc1`, the “activation” value is -7.53% (inactive).

In the case of `CCN(CC(=O)Nc1cc(Cl)ccc1C)C(=O)CSCc1ccccc1`, the “activation” value was -2.25% (inactive).

`Cc1ccc(C(=O)NNc2ncnc3ccccc23)cc1`: the Potency was 3160 nM (active).

On to `COc1cc(C(=O)OCC(=O)NC23CC4CC(CC(C4)C2)C3)cc(OC)c1OC`, for which the “activation” value is 0.787% (inactive).

With `COc1ccc(/C=N/Nc2nc(-c3ccc(C)cc3)c(C#N)c(=O)[nH]2)cc1`, the “activation” value was -2.06% (inactive).

`CCOC(=O)C1CCN(C(=O)c2cccc(S(=O)(=O)N(CC)c3ccccc3)c2)CC1`: the “activation” value was -2.25% (inactive).

Consider `CCN(C(=O)COC(=O)c1c(C)nn(-c2ccccc2)c1Cl)c1c(N)n(Cc2ccccc2)c(=O)[nH]c1=O`, for which the “activation” value is -0.895% (inactive).

Regarding `CC(C)c1ccc(Nc2nnc(SCC(=O)c3nnc(-c4ccccc4)o3)s2)cc1`, the Potency was 3980 nM (active).

In the case of `COc1cc(SC)ccc1C(=O)NCCOc1ccccc1Cl`, the Potency was 3160 nM (active).

In the case of `COc1ccc(C(=O)NCc2ccc(Cl)cc2)cc1S(=O)(=O)N1CCCC1`, the “activation” value is 2.43% (inactive).

For `CCOC(=O)CSc1nnc(NC(=O)c2cccc(S(=O)(=O)N3CCCC3)c2)s1`, the “activation” value was -5.45% (inactive).

As for `O=c1oc2ccc(C#CC3(O)CCCCC3)cc2cc1-n1cc(-c2ccsc2)nn1`, the “activation” value is 0.191% (inactive).

Regarding `c1ccc(CCc2nc(-c3ccncc3)no2)cc1`, the “activation” value is 12.1% (inactive).

On to `CCOCc1c(C(=O)N2CCN(Cc3ccc(Br)s3)CC2)oc2ccccc12`, for which the “activation” value was -2.8% (inactive).

As to `O=C(Nc1cccc(NC(=O)c2ccco2)c1)c1cnccn1`, the “activation” value was 2.89% (inactive).

Take `CCS(=O)(=O)n1nc(-c2ccccc2)nc1SCc1ccccc1`: the Potency was 3550 nM (active).

As to `O=C(CCNC(=O)c1ccc(Br)cc1)NCCCc1ccccc1`, the “activation” value is 0.35% (inactive).

Regarding `CC(=O)Nc1cccc(Nc2nc(-c3cccs3)nc3ccccc23)c1`, the “activation” value was 0.667% (inactive).

Consider `O=C(CSC(=S)N1CCOCC1)c1cc(Br)cc(Br)c1O`, for which the “activation” value is -2.2% (inactive).

Turning to `CCOc1cc(CN2CCN(C(=O)CC(C)C)CC2)ccc1OC`, the “activation” value was -0.87% (inactive).

In the case of `c1ccc(-n2ncc3c(N4CCCC4)ncnc32)cc1`, the Potency was 2510 nM (active).

With `CCC(=O)N1CCCc2ccccc21`, the “activation” value is 0.602% (inactive).

As to `CCn1ccnc1CN(C)C(=O)c1ccc2nc(Cc3ccc(OC)cc3)oc2c1`, the “activation” value was -6.18% (inactive).

As to `O=C(NNC(=S)Nc1ccc(Br)cc1Cl)c1ccco1`, the Potency is 3550 nM (active).

For `COc1ccccc1OCC(=O)OCc1cc(-c2ccco2)on1`, the “activation” value was -0.0859% (inactive).

For the compound `CCN(CC(=O)Nc1ccc(OC)cc1)C(=O)c1ccc(Cl)c(S(=O)(=O)N2CCCC2)c1`, the “activation” value was -2% (inactive).

As for `CC(C)c1ccc(NC(=O)Cn2ncc3ccccc32)cc1`, the Potency is 891 nM (active).
